Results from PubChem BioAssay.
Where “and” joins values, the source holds several entries; their conditions need not be identical. Equal values may be shown once. Calls of active or inactive are those of the source. Unless noted, how the calls were made is not given here.

What was measured:
[1] = circadian clock period modulators, cell-based, LOPAC library, luminescence reporter (AID 2774); conditions: circadian reporter cells, at 7 µM, actives lie on both sides;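 further: values are relative to mean of DMSO wells on each plate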
[2] = system: Hepatitis C virus NS3 helicase; assay: HCV NS3 helicase inhibitors, primary screen, biochemical, fluorescence polarization, LOPAC1280 library (AID 687035; in the data active means inhibition above about 37%); conditions: Purified HCV NS3 helicase, Cy5-dT15 ssDNA binding fluorescence polarization; stronger effect = higher value; concentration not given here
[3] = Cy5 fluorescence quenching or enhancement artefacts, artefact control for HCV NS3 helicase inhibitor project, biochemical, LOPAC1280 (AID 687037); conditions: Cy5-DNA-NS3h complex fluorescence interference counterscreen
[4] = system: Aerobactin synthetase IucA (Klebsiella pneumoniae, hypervirulent); assay: IucA enzyme inhibition, biochemical, LOPAC library, absorbance readout (AID 1346212); conditions: IucA enzyme assay, absorbance (OD) readout; stronger effect = lower value;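 tested at 8 µM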;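 further: 100% = no compound wells and 0% = no enzyme wells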
[5] = sensitizers of A549 cells to miR-34 induction, primary screen, imaging, A549 dox-inducible miR-34, nuclei and caspase counts (AID 1347080;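 active means compounds whose cell count with miR-34 switched on is under 0.7 times the count with it off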); conditions: A549 miR-34 inducible, Hoechst nuclei count, 48 h
[6] = phospholipid biosynthesis inhibitors in animal cells, primary screen, cell-based, LOPAC library, screen 4 (AID 1347384); conditions: phospholipid biosynthesis inhibition screen, at 10 µM
[7] = viability rescue of complex I mutant cybrids, primary screen, cell-based, galactose medium, ATP luminescence (AID 1645843;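 active means z-score of at least 1.8 in each of two replicates, scored against plate mean and spread of sample wells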;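 further: positive z means more ATP and so rescue of galactose-driven cybrid death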); conditions: complex I mutant cybrid cells, 72 h, stronger effect = higher value
[8] = liver-stage malaria parasite growth inhibition, primary screen, cell-based, HepG2, luciferase luminescence, HepG2 viability (AID 624349; in the data active means parasite load remaining mostly below about 12%, no sharp cut-off; inactive means mostly above about 10%;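 further: 100% = mean of DMSO negative control wells on the same plate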); conditions: P. berghei liver stage in HepG2, luciferase luminescence, concentration not given here; parasite load remaining: stronger effect = lower value; viability: measured here: HepG2 viability without parasites
[9] = hESC survival regulators, cell-based (AID 493140); conditions: human embryonic stem cell survival screen; stronger effect = higher value;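 further: cells exposed to compounds for four days before counting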
[10] = measured here: relative caspase fold change +Dox/-Dox
[11] = measured here: total cells with miR-34 induction, stronger effect = lower value
[12] = measured here: total cells without miR-34 induction

SMILES | period change [1] | inhibition [2] | fluorescence ratio (interference) [3] | remaining activity [4] | fold change ([5]; stronger effect = lower value) | fold change [5, 10] | cell count [5, 11] | cell count [5, 12] | outcome [6] | z-score [7] | parasite load remaining [8] | viability [8] [%] | survival [9]
NC(=O)c1ccc(OCC(O)CN2CC=C(c3ccc(F)cc3)CC2)cc1 (stereo not drawn) | 0.145 h (inactive) | -1% (inactive) | 0.9 (inactive) | 103% (inactive) | 1.01 (inactive) | 1.9 | 9620 | 9570 | inactive | -0.85 (inactive) |  |  | 
CNCCc1ccc(O)c(O)c1 | 0 h (inactive) | -2% (inactive) | 1 (inactive) | 115% (inactive) | 1.01 (inactive) | 1.35 | 9960 | 9850 | inactive | -0.945 (inactive) |  |  | 
CC12NC(Cc3ccccc31)c1ccccc12 (stereo not drawn) | 0.25 h (inactive) | -3% (inactive) | 0.9 (inactive) | 120% (inactive) | 1.01 (inactive) and 0.879 (inactive) | 1.28 and 2.22 | 10300 and 11700 | 10100 and 13300 | inactive | -0.15 (inactive) | 63.2% (inactive) | 167 | 
CC1(C(=O)O)C2CCC(O2)C1(C)C(=O)O (stereo not drawn) | 0.3 h (inactive) | -5% (inactive) | 1 (inactive) | 118% (inactive) | 0.789 (inactive) | 1.91 | 286 | 362 | inactive | -1.46 (inactive) |  |  | 0.417 (inactive)
CCCn1c(=O)c2[nH]c(C3CCCC3)nc2n(CCCOC(=O)c2ccc(S(=O)(=O)F)cc2)c1=O | -0.07 h (inactive) | -3% (inactive) | 1 (inactive) | 102% (inactive) | 0.972 (inactive) | 1.12 | 6100 | 6280 | inactive | -0.865 (inactive) |  |  | 
NC1CCc2cc(O)c(O)cc2C1 (stereo not drawn) | 0.115 h (inactive) | -1% (inactive) | 1 (inactive) | 106% (inactive) | 0.979 (inactive) and 0.806 (inactive) | 1.51 and 1.21 | 9700 and 3720 | 9900 and 4610 | inactive | -0.895 (inactive) |  |  | 
C[N+]1(C)C2CCC1CC(OC(=O)c1c[nH]c3ccccc13)C2 (stereo not drawn) | -0.255 h (inactive) | 0% (inactive) | 1 (inactive) | 94.3% (inactive) | 0.939 (inactive) | 1.36 | 9240 | 9840 | inactive | 0.4 (inactive) |  |  | 
C#CCN[C@H](C)Cc1ccccc1 | -0.015 h (inactive) | -2% (inactive) | 1 (inactive) | 82% (inactive) | 0.962 (inactive) | 1.51 | 9640 | 10000 | inactive | 0.54 (inactive) |  |  | 
